A short description of assay [1]: Nuclear factor erythroid 2-related factor 2/antioxidant responsive element (Nrf2/ARE) small molecule agonists: qHTS cell viability counter screen in human keratinocytes (AID 1919968; active means well fitted curve in the direction sought with a large enough effect in the repeat runs; an effect the other way counts as inactive or inconclusive; further: nearly all actives have a fitted effect of over 55% in size). The procedure, abridged:
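Cytotoxicity was multiplexed with the Nrf2/ARE luciferase assay in the same wells. Stably transfected HaCaT keratinocytes were treated with test compounds for 23 h at 37 C. Cell viability was then measured by CellTiter-Fluor fluorescence.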
Background: Quantitative high-throughput screening tests each substance at several concentrations.

Assay [2] in a line: Nuclear factor erythroid 2-related factor 2/antioxidant responsive element (Nrf2/ARE) small molecule agonists: luciferase reporter gene qHTS assay in human keratinocytes (AID 1919969; further: nearly all actives have a fitted effect of over 35% in size; further: potency means the concentration at half of the fitted maximal effect). (A reporter such as luciferase makes a cellular process visible.)
Assay [3] deals with Gonadotropin-releasing hormone receptor (Homo sapiens) (UniProt P30968). Description: Human gonadotropin-releasing hormone receptor (GnRHR) small molecule agonists, calcium flux assay in GnRHR-HEK293 cells (AID 1920063). Further: nearly all actives have a fitted effect of over 35% in size. The procedure, abridged: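 Agonist activity was measured as intracellular calcium flux in HEK293 cells engineered to stably express human GnRHR. After dye loading for 1 hour at 37 C, compounds in DMSO were added and fluorescence was followed for 3 minutes.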
Chain of Gonadotropin-releasing hormone receptor (Homo sapiens) (P30968 whole entry, looked up): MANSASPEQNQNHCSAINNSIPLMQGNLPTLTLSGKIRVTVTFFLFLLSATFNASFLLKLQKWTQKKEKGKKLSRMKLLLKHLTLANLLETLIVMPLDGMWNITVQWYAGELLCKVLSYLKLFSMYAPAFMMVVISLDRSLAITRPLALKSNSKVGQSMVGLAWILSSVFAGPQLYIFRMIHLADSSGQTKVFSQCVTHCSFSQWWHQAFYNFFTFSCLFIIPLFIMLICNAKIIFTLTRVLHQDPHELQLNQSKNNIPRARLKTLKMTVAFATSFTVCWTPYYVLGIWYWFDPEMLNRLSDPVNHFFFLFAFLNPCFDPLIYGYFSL

The target of assay [4] is KiSS-1 receptor (Homo sapiens) (UniProt Q969F8). Nature of the assay: Human kisspeptin (KISS1R) small molecule agonists, calcium flux assay in KISS1R-HEK293 cells (AID 1920064; active means well fitted curve in the direction sought with a large enough effect in the repeat runs; an effect the other way counts as inactive or inconclusive). Summed up: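 Agonist activity is monitored as intracellular calcium rise in engineered HEK293 cells carrying human KISS1R. Cells are dye-loaded for 1 h at 37 C before compound addition, and fluorescence is recorded for 3 min.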
Chain of KiSS-1 receptor (Homo sapiens) (Q969F8 whole entry, looked up): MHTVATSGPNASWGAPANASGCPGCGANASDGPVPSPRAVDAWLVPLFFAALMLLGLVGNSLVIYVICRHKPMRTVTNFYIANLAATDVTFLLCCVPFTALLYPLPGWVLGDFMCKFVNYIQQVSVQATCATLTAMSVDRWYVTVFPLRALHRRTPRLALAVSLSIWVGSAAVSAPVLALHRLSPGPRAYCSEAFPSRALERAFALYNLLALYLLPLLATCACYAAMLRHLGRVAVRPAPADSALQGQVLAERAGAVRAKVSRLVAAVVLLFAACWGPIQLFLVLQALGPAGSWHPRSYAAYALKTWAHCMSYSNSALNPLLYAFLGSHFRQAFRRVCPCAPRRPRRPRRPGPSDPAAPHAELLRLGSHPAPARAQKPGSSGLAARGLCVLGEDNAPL
(Calcium flux is commonly read through the fluorescence of an indicator in the cells.)

Assay [5] can be described thus: G protein-coupled receptor (GPCR) small molecule agonists, calcium flux assay: HEK293 wild type cell line counter screen (AID 1920065). The procedure, abridged: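 Seed cells, incubate 18 h (37 C, 5% CO2); add calcium dye, 1 h at 37 C; pin-transfer compounds, ATP control or DMSO; read fluorescence 480/540 nm each second for 3 min.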
Assay [6] is described as follows: p53 small molecule agonists, cell-based qHTS assay with human liver microsomes (AID 1963577).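 Further: p53 response element beta-lactamase reporter cells with liver microsomes plus NADPH.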 Summed up: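 With metabolic activation: human liver microsomes (0.5 mg/mL final) plus NADPH (0.5 mg/mL final) added alongside compounds to p53RE-bla cells; 16 h 37 C exposure; beta-lactamase read by LiveBLAzer fluorescence.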
Assay [7] is described as follows: p53 small molecule agonists, cell-based qHTS assay with rat liver microsomes (AID 1963578). The procedure, abridged: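 Metabolic activation by rat liver microsomes and NADPH, each 0.5 mg/mL final, added right after compounds to p53RE-bla reporter cells (4,000/well, plated 5 h earlier). 16 h at 37 C, then LiveBLAzer substrate for 2 h at room temperature in the dark; fluorescence read-out.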

A short description of assay [8]: p53 small molecule agonists, cell-based qHTS assay with human liver microsomes: qHTS cell viability counter screen (AID 1963579). Further: nearly all actives have a fitted effect of over 45% in size. Summed up:
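Metabolic activation used human liver microsomes and NADPH, both 0.5 mg/mL final, over 16 hours at 37 C on p53RE-bla cells (4,000/well). Cytotoxicity measured by CellTiter-Glo luminescence, 30 min at room temperature.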

A short description of assay [9]: p53 small molecule agonists, cell-based qHTS assay with rat liver microsomes: qHTS cell viability counter screen (AID 1963580). Further: nearly all actives have a fitted effect of over 45% in size. The procedure, abridged:
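Cytotoxicity counter screen: intracellular ATP read by CellTiter-Glo luminescence in the p53 reporter wells. HCT-116 p53RE-bla cells were treated for 16 h at 37 C alongside rat liver microsomes and NADPH, each 0.5 mg/mL final.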

Assay [10] can be described thus: p53 small molecule agonists, cell-based qHTS assay: qHTS cell viability counter screen (AID 1963581). Further: nearly all actives have a fitted effect of over 45% in size. The procedure, abridged: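 Viability was counter-screened in parallel with the p53 agonist reporter by measuring intracellular ATP luminescence in the same HCT-116 p53RE-bla wells after 16 h compound treatment at 37 C.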
The nature of assay [11]: p53 small molecule agonists, cell-based qHTS assay (AID 1963582; active means well fitted activation curve with a large enough effect in the signal ratio in the repeat runs, not every such curve was filed as active; the % refers to the signal ratio). Summed up: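 Cells carrying a p53-responsive bla reporter are treated with test compounds for 16 h at 37 C; beta-lactamase activity is then detected with LiveBLAzer B/G FRET substrate after 2 h at room temperature.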
In assay [12] the target is 5-hydroxytryptamine receptor 2A (Homo sapiens) (UniProt P28223). Nature of the assay: 5-hydroxytryptamine receptor 2A (HTR2A) small molecule antagonists, cell-based qHTS assay (AID 1963586). Further: nearly all actives have a fitted effect of over 45% in size. Summed up:
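CHO cells stably expressing human HTR2A were plated for 18 h at 37 C, then loaded with calcium dye for 1 h. Compounds were preincubated 5 min at room temperature before DOI (4 nM solution) was added. Kinetic fluorescence was read for 3 min.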

Assay [13] shares this target. Description: 5-hydroxytryptamine receptor 2A (HTR2A) small molecule agonists, cell-based qHTS assay (AID 1963587). Further: nearly all actives have a fitted effect of over 30% in size. Summed up: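 Kinetic calcium-flux fluorescence (2 min, 1 sec intervals) after compound addition in agonist mode. HTR2A-CHO cells were cultured 18 h, then dye-loaded 1 h at 37 C.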
The target of assay [14] is Muscarinic acetylcholine receptor M1 (Homo sapiens) (UniProt P11229). Nature of the assay: Cholinergic receptor muscarinic 1 (CHRM1) small molecule antagonists, cell-based qHTS assay (AID 1963588). Further: nearly all actives have a fitted effect of over 40% in size. Summed up:
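Compounds were tested at 15 concentrations in three independent runs. Dye-loaded CHRM1-CHO cells were exposed 5 min at room temperature before stimulation by acetylcholine added at 50nM. Intracellular calcium was read kinetically on FDSS for 3 min.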

The target is the same in assay [15]. Description: Cholinergic receptor muscarinic 1 (CHRM1) small molecule agonists, cell-based qHTS assay (AID 1963589). Further: nearly all actives have a fitted effect of over 35% in size. The procedure, abridged:
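Cells were plated and incubated 18 h at 37 C/5% CO2, loaded with calcium dye for 1 h at 37 C, then treated with compounds in DMSO. Fluorescence was recorded kinetically at 1 sec intervals.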

Assay [16] is described as follows: cAMP Responsive Elements (CRE) small molecule agonists, cell-based qHTS assay (AID 1963590). The procedure, abridged: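 Cells carrying a CRE-driven beta-lactamase reporter (HEK 293T) are seeded, incubated overnight (18 h), and treated with test compounds for 3 h at 37 C; reporter activity is then detected with a FRET substrate after 2 h at room temperature.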

Assay [17] is described as follows: cAMP Responsive Elements (CRE) small molecule antagonists, cell-based qHTS assay (AID 1963591; active means well fitted inhibition curve with a large enough effect in the signal ratio in the repeat runs, not every such curve was filed as active; the % refers to the signal ratio). The procedure, abridged: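 Cells (CRE-bla HEK 293T, DMEM with 10% dialyzed FBS and 25 mM HEPES) are seeded and incubated 18 h. Compounds are added with NKH477 agonist at 0.25 uM final for 3 h, then FRET substrate for 2 h.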
Assay [18] has as its target Beta-2 adrenergic receptor (Homo sapiens) (UniProt P07550). Nature of the assay: Adrenergic beta2 receptor (ADRB2) small molecule antagonists, cell-based qHTS assay (AID 1963592). Further: series mostly up to about 92 µM; nearly all actives have a fitted effect of over 50% in size. Summed up:
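Assay format: CHO-ADRB2 cells, 18-20hr seeding at 37C/5% CO2, then compound plus 1nM isoproterenol agonist mix for 0.5hr RT. Homogeneous time-resolved fluorescence cAMP detection after 1hr, expressed as 665/615 nm ratio.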

For assay [19], the target named is D(2) dopamine receptor (Homo sapiens) (UniProt P14416). Nature of the assay: Dopamine D2 receptor (DRD2) small molecule agonists, cell-based qHTS assay (AID 1963594). Further: nearly all actives have a fitted effect of over 35% in size. Summed up: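 cAMP accumulation in DRD2-HEK293 cells measured by HTRF after 1 h detection; compounds added 10 min before NKH477 (200nM […]) forskolin-analogue stimulation, 30 min at room temperature, with Ro20-1724 present at 0.1 mM final.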
Chain of D(2) dopamine receptor (Homo sapiens) (P14416 whole entry, looked up): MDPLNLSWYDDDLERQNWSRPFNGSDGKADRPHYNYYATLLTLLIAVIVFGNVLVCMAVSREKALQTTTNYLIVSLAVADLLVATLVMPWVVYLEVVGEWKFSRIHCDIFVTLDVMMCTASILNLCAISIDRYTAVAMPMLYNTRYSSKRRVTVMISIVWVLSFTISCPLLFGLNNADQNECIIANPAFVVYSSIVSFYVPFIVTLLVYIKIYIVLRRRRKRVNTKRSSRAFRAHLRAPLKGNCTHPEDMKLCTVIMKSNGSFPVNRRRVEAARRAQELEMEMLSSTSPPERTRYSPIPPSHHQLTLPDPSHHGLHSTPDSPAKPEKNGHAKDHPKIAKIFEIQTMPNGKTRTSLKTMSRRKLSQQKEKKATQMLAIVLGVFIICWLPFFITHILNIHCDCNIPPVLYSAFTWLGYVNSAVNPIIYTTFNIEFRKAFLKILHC

Assay [20] has the same target. Nature of the assay: Dopamine D2 receptor (DRD2) small molecule antagonists, cell-based qHTS assay (AID 1963595; active means well fitted inhibition curve with a large enough effect in the signal ratio in the repeat runs, with a control signal flat; the % refers to the signal ratio). Summed up: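 Human DRD2 antagonist qHTS measuring cAMP by HTRF. The cells are exposed to compound for 10 min, then to NKH477 (200 nM) and quinpirole (12 nM) for 30 min at RT, with Ro20-1724 (0.1 mM) present throughout.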

Molecules are shown by their SMILES. Values joined by “and” are separate entries in the source; they are usually repeats but may differ in a detail not shown here. Equal values may be shown once. Inconclusive results are not listed. Active and inactive are the calls of the source. Unless noted, the call rests on the fitted dose curve.

Chain of 5-hydroxytryptamine receptor 2A (Homo sapiens) (P28223 whole entry, looked up): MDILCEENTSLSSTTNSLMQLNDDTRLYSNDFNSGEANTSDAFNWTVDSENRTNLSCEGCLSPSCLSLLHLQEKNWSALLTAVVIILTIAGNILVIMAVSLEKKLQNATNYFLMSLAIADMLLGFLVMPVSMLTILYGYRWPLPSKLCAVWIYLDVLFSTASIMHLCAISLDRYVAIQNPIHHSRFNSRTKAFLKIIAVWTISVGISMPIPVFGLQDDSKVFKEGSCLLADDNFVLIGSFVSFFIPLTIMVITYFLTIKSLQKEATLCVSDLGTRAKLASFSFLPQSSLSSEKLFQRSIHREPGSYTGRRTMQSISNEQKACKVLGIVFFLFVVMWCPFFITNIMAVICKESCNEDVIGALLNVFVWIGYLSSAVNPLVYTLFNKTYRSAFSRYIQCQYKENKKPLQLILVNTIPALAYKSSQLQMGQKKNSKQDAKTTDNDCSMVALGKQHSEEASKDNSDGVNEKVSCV
Chain of Muscarinic acetylcholine receptor M1 (Homo sapiens) (P11229 whole entry, looked up): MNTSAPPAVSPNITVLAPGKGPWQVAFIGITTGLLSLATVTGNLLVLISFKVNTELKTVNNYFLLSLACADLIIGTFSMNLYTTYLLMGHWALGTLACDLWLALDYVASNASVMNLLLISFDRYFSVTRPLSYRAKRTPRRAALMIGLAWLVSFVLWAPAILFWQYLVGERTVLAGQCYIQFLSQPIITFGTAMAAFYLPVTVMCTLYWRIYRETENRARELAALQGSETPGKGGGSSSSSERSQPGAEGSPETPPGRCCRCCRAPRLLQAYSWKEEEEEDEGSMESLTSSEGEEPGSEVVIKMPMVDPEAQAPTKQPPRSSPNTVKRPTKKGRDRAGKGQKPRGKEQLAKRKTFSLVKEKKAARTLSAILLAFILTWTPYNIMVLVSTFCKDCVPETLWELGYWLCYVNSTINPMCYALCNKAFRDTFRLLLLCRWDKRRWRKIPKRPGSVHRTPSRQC
Chain of Beta-2 adrenergic receptor (Homo sapiens) (P07550 whole entry, looked up): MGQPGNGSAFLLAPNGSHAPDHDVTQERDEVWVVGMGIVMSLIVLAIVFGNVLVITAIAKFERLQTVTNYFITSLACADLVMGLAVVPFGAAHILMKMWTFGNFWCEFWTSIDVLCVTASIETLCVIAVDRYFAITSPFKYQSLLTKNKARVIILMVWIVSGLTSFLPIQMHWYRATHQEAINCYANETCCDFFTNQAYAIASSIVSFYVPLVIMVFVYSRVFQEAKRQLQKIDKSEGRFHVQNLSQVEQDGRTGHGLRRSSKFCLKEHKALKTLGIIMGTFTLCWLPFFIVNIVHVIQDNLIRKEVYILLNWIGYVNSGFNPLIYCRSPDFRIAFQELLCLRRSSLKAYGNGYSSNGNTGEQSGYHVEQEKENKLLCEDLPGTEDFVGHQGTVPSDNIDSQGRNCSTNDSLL

For `c1ccc(-c2cccc(-c3ccccc3)c2)cc1`, the Potency result in assay [1], in [3], in [4], in [5], in assay [6] and in assay [7] was “inactive” each time. The Potency entry in [8], in assay [9], in assay [10], in assay [11], in assay [12] and in assay [13] was “inactive” in each case. The Potency entry in assay [14], in assay [15], in assay [16], in [17], in assay [18] and in assay [19] was “inactive” each time. Also, the Potency result in [20] was “inactive”. In assay [2], the Potency was 21.9 µM (active) and 27.3 µM (active).
On to `ClCC1CO1` (stereo not given), for which the Potency entry in assay [1], in [2], in [3], in assay [4], in assay [5] and in assay [6] was “inactive” in each case. Moreover, the Potency result in [7], in assay [8], in assay [9], in assay [10], in assay [11] and in assay [12] was “inactive” throughout. For the same compound, the Potency entry in [13], in [14], in assay [15], in assay [16], in assay [17] and in assay [18] was “inactive” in each case. Moreover, the Potency entry in assay [19] and in assay [20] was “inactive” each time.
Take `C1CN2CCC1CC2`: the Potency result in [1], in assay [2], in assay [3], in assay [4], in [5] and in [6] was “inactive” throughout. Besides, the Potency entry in [7], in assay [8], in assay [9], in assay [10], in [11] and in assay [12] was “inactive” throughout. Further, the Potency entry in assay [13], in assay [14], in assay [15], in assay [16], in assay [17] and in assay [18] was “inactive” in each case. Besides, the Potency result in assay [19] and in assay [20] was “inactive” each time.
`O=C(O)CC[N+](=O)[O-]`: the Potency result in [1], in assay [2], in assay [3], in assay [4], in [5] and in assay [6] was “inactive” throughout. The Potency result in assay [7], in assay [8], in assay [9], in assay [10], in assay [11] and in assay [12] was “inactive” throughout. Further, the Potency result in [13], in assay [14], in assay [15], in assay [16], in [17] and in [18] was “inactive” throughout. Besides, the Potency entry in assay [19] and in [20] was “inactive” throughout.
Turning to `CC(O)CN1CCN(CC(=O)[O-])CCN(CC(=O)[O-])CCN(CC(=O)[O-])CC1.[Gd+3]` (stereo not given), the Potency entry in [1], in [2], in assay [3], in [4], in assay [5] and in [6] was “inactive” each time. The Potency entry in assay [7], in [8], in assay [9], in [10], in assay [11] and in assay [12] was “inactive” throughout. Also, the Potency result in [13], in assay [14], in [15], in [16], in assay [17] and in assay [18] was “inactive” throughout. The Potency entry in assay [19] and in assay [20] was “inactive” throughout.
Regarding `Cc1ncc(CNC(=O)N(CCCl)N=O)c(N)n1`, the Potency result in [1], in assay [2], in assay [3], in assay [4], in [5] and in [6] was “inactive” throughout. In addition, the Potency entry in [7], in assay [8], in [9], in assay [10], in [11] and in assay [12] was “inactive” each time. Also, the Potency result in assay [13], in assay [14], in assay [15], in assay [16], in [17] and in assay [18] was “inactive” throughout. Besides, the Potency entry in assay [19] and in assay [20] was “inactive” in each case.
For the compound `BrC(Br)Br`, the Potency result in assay [1], in assay [2], in [3], in [4], in assay [5] and in assay [6] was “inactive” in each case. For the same compound, the Potency result in assay [7], in assay [8], in assay [9], in [10], in [11] and in assay [12] was “inactive” in each case. Moreover, the Potency entry in assay [13], in assay [14], in assay [15], in [16], in assay [17] and in assay [18] was “inactive” throughout. In addition, the Potency entry in [19] and in [20] was “inactive” in each case.

The values above are taken from PubChem BioAssay (Tox21).
